Measured values as given in PubChem BioAssay (Tox21).
Unmarked numbers belong to inactive results. The source made the active and inactive calls. Calls come from the whole dose curve.

molecular target: Gonadotropin-releasing hormone receptor (Homo sapiens) (UniProt P30968); assay: Human gonadotropin-releasing hormone receptor (GnRHR) small molecule agonists, calcium flux assay in GnRHR-HEK293 cells (AID 1920063); conditions: calcium flux fluorescence, agonist mode; series mostly up to 57.6 µM; activity change: at the top concentration; note: nearly all actives have a fitted effect of over 35% in size
Text: National Center for Advancing Translational Sciences [NCATS]
Division of Preclinical Innovation [DPI]
U.S. Environmental Protection Agency [EPA]
National Institutes of Environmental Health Sciences [NIEHS]
National Toxicology Program [NTP]
U.S. Food and Drug Administration [FDA]
Gonadotropin-releasing hormone receptor (GnRHR) is a G-protein-coupled receptor (GPCR) and acts (through phospholipase C) to increase intracellular inositol trisphosphate and then release intracellular calcium stores. Cell-based GnRHR-Hek293 calcium influx assay is using HEK293 cells that have been genetically engineered to express the human GnRHR, which activity can be measured by calcium signaling. A compound/drug can activate (agonist) GnRHR that can be monitored by levels of intracellular calcium.
GnRHR-HEK293 cells developed by Codex Corp contain human GnRHR reporter gene, which was stably integrated into HEK 293 cells. The compound activation can be detected by fluorescence intensity via calcium flux assay. This cell line has been used to screen the Tox21 10K compound library to identify GnRHR agonists.
GnRHR-Hek293 cells were dispensed at 1500cells/4uL/well in 1536-well black wall/clear bottom plates using a multidrop dispenser. After the assay plates were incubated at a 37 C/5% CO2 incubator for 18 hours, 4 uL of Calcium Dye Solution was added to each well. The plates were incubated at 37 C for 1 hour. For agonist mode, 23 nL of compounds dissolved in DMSO, positive controls or DMSO only was transferred to the assay plate by a pin tool station. The fluorescence intensity in the plates was measured using FDSS 7000EX kinetic plate reader with a filter set of Ex/Em=480/540 for 3 min at 1 sec intervals. Each test compound was measured at 15 concentrations and in triplicates.
% is set by controls: 0 for no effect and ±100 for the full control effect; potency is the fitted concentration of half-maximal effect.

Chain of Gonadotropin-releasing hormone receptor (Homo sapiens) (P30968 whole entry, looked up): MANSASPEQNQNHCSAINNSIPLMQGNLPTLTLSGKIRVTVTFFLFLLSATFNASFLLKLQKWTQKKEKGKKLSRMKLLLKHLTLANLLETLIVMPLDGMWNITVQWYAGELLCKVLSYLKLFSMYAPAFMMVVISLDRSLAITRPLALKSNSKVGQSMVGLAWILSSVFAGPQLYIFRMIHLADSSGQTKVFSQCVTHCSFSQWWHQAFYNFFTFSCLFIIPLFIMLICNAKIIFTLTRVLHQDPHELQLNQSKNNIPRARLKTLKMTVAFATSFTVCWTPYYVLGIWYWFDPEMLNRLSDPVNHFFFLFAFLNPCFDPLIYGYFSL

| SMILES | activity change | Potency |
| --- | --- | --- |
| CCc1ccc(C)nc1 | 1.18% | – |
| C/C=C/C(=O)O | -0.209% | – |
| CCC(=O)O[C@@H]1C[C@H]2CC[C@]1(C)C2(C)C | 2.97% | – |
| C=CC(=O)NC(C)C | -0.419% | – |
| CCOCCOCCOCC | 0.186% | – |
| CC(=O)c1ccc2ccccc2c1 | -1.1% | – |
| CC1(C)[C@@H]2CC[C@@]1(C)[C@H](O)C2 | 0.169% | – |
| CC(C)CC(=O)O | 1.2% | – |
| O=[N+]([O-])c1ccc(/C=C/c2ccc([N+](=O)[O-])cc2S(=O)(=O)O)c(S(=O)(=O)O)c1 | – | inactive |
| CCCN1C=CN(C)C1 | – | inactive |
| CC12CC3CC(C)(C1)CC(N)(C3)C2 | -0.133% [at 26.4 µM, stronger effect = higher value] | – |
| CC(C)(C)c1cc(Cc2cc(C(C)(C)C)c(O)c(C(C)(C)C)c2)cc(C(C)(C)C)c1O | – | inactive |
| CC(C)(C)NCC(O)c1ccc(O)c(CO)c1 (stereo not given) | – | 30.1 nM (active) |
| Nc1ccc(O)cc1 | – | inactive |
| Nc1cc(=O)[nH]c(N)n1 | -0.991% [at 26.4 µM, stronger effect = higher value] | – |
| CCC/C=C/CO | 0.996% | – |
| CC(C)=CCCC(C)CCOC(=O)C(C)C (stereo not given) | 1.8% | – |
| CCC(C)=O | -2.23% | – |
| FC(F)(F)c1ccccc1 | 1.38% | – |
| CC(C)CCCCCOC(=O)CS | 5.63% | – |

| SMILES | activity change | Potency |
| --- | --- | --- |
| C[Si](C)O[Si](C)(C)O[Si](C)(C)O[Si](C)C | -0.324% | – |
| Cc1cc(C)c(N)c(Cl)c1 | -1.72% | – |
| O=S(=O)(O)c1ccccc1 | – | inactive |
| CC1C(C)(C)C2=C(C(=O)CCC2)C1(C)C (stereo not given) | -0.0192% | – |
| O=C(O)c1ccc(OCCN2CCCCC2)cc1 | 0.0752% [at 26.4 µM, stronger effect = higher value] | – |
| CC(N)CN (stereo not given) | 1.81% | – |
| CC(=O)OCCC1CCCCC1 | -0.246% | – |
| CCOC(C)(C)C | 0.249% | – |
| O=C(c1ccc2c(c1)C(=O)OC2=O)c1ccc2c(c1)C(=O)OC2=O | -2.05% | – |
| C=CC(=O)CC | 0.345% | – |
| N#CCN(CC#N)CCN(CC#N)CC#N | -0.144% | – |
| C=CC(C)(O)CC/C=C(\C)CC (stereo not given) | -1.34% | – |
| N[C@@H](Cc1c[nH]c2ccccc12)C(=O)O | – | inactive |
| Cc1cccc(C)c1NC(=O)CN1CCCCCC1 | 0.789% [at 26.4 µM, stronger effect = higher value] | – |
| Cc1oncc1C(=O)Nc1ccc(C(F)(F)F)cc1 | – | inactive |
| CCCC(C)CCC(C)=O (stereo not given) | 0.0091% | – |
| O=C(O)C(S)C(S)C(=O)O (stereo not given) | 0.155% [at 26.4 µM, stronger effect = higher value] | – |
| O=C(O)CCS | 2.94% | – |
| O=C(O)C1CCC(C(=O)O)CC1 (stereo not given) | -0.495% | – |
| CCc1cnc(C(=O)O)c(C(=O)O)c1 | 0.384% | – |
